{
  "source": "the supplement of paper PMC10077471",
  "note": "Whole data set: some 1,900 compounds, median “excess over highest single agent (ExcessHSA) synergy score, 6x6 matrix” near -83, cut for the lowest 2% near -370. For the sample, the lowest values were picked, then their nearest neighbours and some compounds at random.",
  "data": [
    {"system": "NCI-H446", "experiment": "excess over highest single agent (ExcessHSA) synergy score, 6x6 matrix; higher = less synergy (more negative = stronger synergy)", "conditions": "72 h; CellTiter-Glo viability", "values": [
      {"smiles": "Cc1cc(CN2CCN(c3c(Br)cnc4nc(-c5ccc(N6CCN(C)CC6)cc5)[nH]c34)CC2)no1", "note": "+ Cc1sc2c(c1C)C(c1ccc(Cl)cc1)=N[C@@H](CC(=O)OC(C)(C)C)c1nnc(C)n1-2 [NCGC00250412-19]", "excess over highest single agent": -107},
      {"smiles": "CC(C)(C)OC(=O)Nc1ccc(-c2cc(C(=O)NCCCCCCC(=O)NO)no2)cc1", "note": "+ Cc1sc2c(c1C)C(c1ccc(Cl)cc1)=N[C@@H](CC(=O)OC(C)(C)C)c1nnc(C)n1-2 [NCGC00250412-19]", "excess over highest single agent": -161},
      {"smiles": "CC/C=C\\CC1C(=O)CCC1CC(=O)OC", "note": "(configuration not stated) + Cc1sc2c(c1C)C(c1ccc(Cl)cc1)=N[C@@H](CC(=O)OC(C)(C)C)c1nnc(C)n1-2 [NCGC00250412-19]", "excess over highest single agent": 223},
      {"smiles": "CC[C@@]1(O)C(=O)OCc2c1cc1n(c2=O)Cc2cc3ccccc3nc2-1", "note": "+ Cc1sc2c(c1C)C(c1ccc(Cl)cc1)=N[C@@H](CC(=O)OC(C)(C)C)c1nnc(C)n1-2 [NCGC00250412-19]", "excess over highest single agent": -249},
      {"smiles": "CC[C@H](CC#N)OC(=O)N[C@@H](C)c1cccc(NC(=O)Nc2ccc(-c3cnco3)c(OC)c2)c1", "note": "+ Cc1sc2c(c1C)C(c1ccc(Cl)cc1)=N[C@@H](CC(=O)OC(C)(C)C)c1nnc(C)n1-2 [NCGC00250412-19]", "excess over highest single agent": -174},
      {"smiles": "CC[C@@]1(O)C(=O)OCc2c1cc1n(c2=O)Cc2cc3cc(O)ccc3nc2-1", "note": "+ Cc1sc2c(c1C)C(c1ccc(Cl)cc1)=N[C@@H](CC(=O)OC(C)(C)C)c1nnc(C)n1-2 [NCGC00250412-19]", "excess over highest single agent": -416},
      {"smiles": "COCC1OC(=O)c2coc3c2C1(C)C1=C(C3=O)C2CCC(O)C2(C)CC1OC(C)=O", "note": "(configuration not stated) + Cc1sc2c(c1C)C(c1ccc(Cl)cc1)=N[C@@H](CC(=O)OC(C)(C)C)c1nnc(C)n1-2 [NCGC00250412-19]", "excess over highest single agent": -423},
      {"smiles": "CC[C@@]1(O)C(=O)OCc2c1cc1n(c2=O)Cc2cc3c(CN(C)C)c(O)ccc3nc2-1", "note": "+ Cc1sc2c(c1C)C(c1ccc(Cl)cc1)=N[C@@H](CC(=O)OC(C)(C)C)c1nnc(C)n1-2 [NCGC00250412-19]", "excess over highest single agent": -475},
      {"smiles": "CCc1c2c(nc3ccc(OC(=O)N4CCC(N5CCCCC5)CC4)cc13)-c1cc3c(c(=O)n1C2)COC(=O)[C@]3(O)CC", "note": "+ Cc1sc2c(c1C)C(c1ccc(Cl)cc1)=N[C@@H](CC(=O)OC(C)(C)C)c1nnc(C)n1-2 [NCGC00250412-19]", "excess over highest single agent": -249},
      {"smiles": "CC(=O)N(C)C1(c2ccccc2)CCN(CCC[C@]2(c3ccc(Cl)c(Cl)c3)CCCN(C(=O)c3ccccc3)C2)CC1", "note": "+ Cc1sc2c(c1C)C(c1ccc(Cl)cc1)=N[C@@H](CC(=O)OC(C)(C)C)c1nnc(C)n1-2 [NCGC00250412-19]", "excess over highest single agent": -142},
      {"smiles": "C=C1/C(=C\\C=C2/CCC[C@]3(C)[C@@H]([C@H](C)/C=C/C=C/C(O)(CC)CC)CC[C@@H]23)C[C@@H](O)C[C@@H]1O", "note": "+ Cc1sc2c(c1C)C(c1ccc(Cl)cc1)=N[C@@H](CC(=O)OC(C)(C)C)c1nnc(C)n1-2 [NCGC00250412-19]", "excess over highest single agent": 84.4},
      {"smiles": "Cc1cccc(-c2[nH]c(C(C)(C)C)nc2-c2ccc3c(c2)OCO3)n1", "note": "+ Cc1sc2c(c1C)C(c1ccc(Cl)cc1)=N[C@@H](CC(=O)OC(C)(C)C)c1nnc(C)n1-2 [NCGC00250412-19]", "excess over highest single agent": -84.7},
      {"smiles": "CN(C1CCc2c(c3ccccc3n2CC(=O)O)C1)S(=O)(=O)c1ccc(F)cc1", "note": "(configuration not stated) + Cc1sc2c(c1C)C(c1ccc(Cl)cc1)=N[C@@H](CC(=O)OC(C)(C)C)c1nnc(C)n1-2 [NCGC00250412-19]", "excess over highest single agent": -115},
      {"smiles": "O=C(N[C@@H](COc1ccc2[nH]c(=O)[nH]c2c1)c1ccccc1)c1cccn(Cc2ccc(F)c(F)c2)c1=O", "note": "+ Cc1sc2c(c1C)C(c1ccc(Cl)cc1)=N[C@@H](CC(=O)OC(C)(C)C)c1nnc(C)n1-2 [NCGC00250412-19]", "excess over highest single agent": -158},
      {"smiles": "CCC(=O)N[C@H]1CC[C@H](C(=O)N(C)c2ccc(-c3nc4ccccc4o3)cc2)C1", "note": "+ Cc1sc2c(c1C)C(c1ccc(Cl)cc1)=N[C@@H](CC(=O)OC(C)(C)C)c1nnc(C)n1-2 [NCGC00250412-19]", "excess over highest single agent": -57},
      {"smiles": "Cc1cccc(Nc2nc(N[C@@H]3CCCC[C@@H]3N)ncc2C(N)=O)c1", "note": "+ Cc1sc2c(c1C)C(c1ccc(Cl)cc1)=N[C@@H](CC(=O)OC(C)(C)C)c1nnc(C)n1-2 [NCGC00250412-19]", "excess over highest single agent": -24},
      {"smiles": "CC(C)(O)CC(=O)NCCn1ccc2ncnc(Nc3ccc(Oc4cccc(C(F)(F)F)c4)c(Cl)c3)c21", "note": "+ Cc1sc2c(c1C)C(c1ccc(Cl)cc1)=N[C@@H](CC(=O)OC(C)(C)C)c1nnc(C)n1-2 [NCGC00250412-19]", "excess over highest single agent": 16.5},
      {"smiles": "Cn1cnc(-c2cc3nccc(Oc4ccc(NC(=S)NC(=O)Cc5ccccc5)cc4F)c3s2)c1", "note": "+ Cc1sc2c(c1C)C(c1ccc(Cl)cc1)=N[C@@H](CC(=O)OC(C)(C)C)c1nnc(C)n1-2 [NCGC00250412-19]", "excess over highest single agent": -36.3},
      {"smiles": "CN(C)c1ccc(-c2nc3ncc(Cl)c(N4CCN(CC(=O)Nc5nccs5)CC4)c3[nH]2)cc1", "note": "+ Cc1sc2c(c1C)C(c1ccc(Cl)cc1)=N[C@@H](CC(=O)OC(C)(C)C)c1nnc(C)n1-2 [NCGC00250412-19]", "excess over highest single agent": -382},
      {"smiles": "NC(=O)Nc1cc(-c2ccc(CN3CCOCC3)cc2)sc1C(N)=O", "note": "+ Cc1sc2c(c1C)C(c1ccc(Cl)cc1)=N[C@@H](CC(=O)OC(C)(C)C)c1nnc(C)n1-2 [NCGC00250412-19]", "excess over highest single agent": -229},
      {"smiles": "CCN1CCC(n2cc(CNc3cc(Cl)c4ncc(C#N)c(Nc5ccc(F)c(Cl)c5)c4c3)nn2)CC1", "note": "+ Cc1sc2c(c1C)C(c1ccc(Cl)cc1)=N[C@@H](CC(=O)OC(C)(C)C)c1nnc(C)n1-2 [NCGC00250412-19]", "excess over highest single agent": 44.4},
      {"smiles": "COc1ccc2cc1Oc1ccc(cc1)C[C@H]1c3cc(c(OC)cc3CCN1C)Oc1c(OC)c(OC)cc3c1[C@H](C2)N(C)CC3", "note": "+ Cc1sc2c(c1C)C(c1ccc(Cl)cc1)=N[C@@H](CC(=O)OC(C)(C)C)c1nnc(C)n1-2 [NCGC00250412-19]", "excess over highest single agent": -432},
      {"smiles": "CC(C)c1cc(C(=O)N2Cc3ccc(CN4CCN(C)CC4)cc3C2)c(O)cc1O", "note": "+ Cc1sc2c(c1C)C(c1ccc(Cl)cc1)=N[C@@H](CC(=O)OC(C)(C)C)c1nnc(C)n1-2 [NCGC00250412-19]", "excess over highest single agent": -247},
      {"smiles": "O=C(O)[C@H]1O[C@@H](Oc2cc3oc(-c4ccccc4)cc(=O)c3c(O)c2O)[C@H](O)[C@@H](O)[C@@H]1O", "note": "+ Cc1sc2c(c1C)C(c1ccc(Cl)cc1)=N[C@@H](CC(=O)OC(C)(C)C)c1nnc(C)n1-2 [NCGC00250412-19]", "excess over highest single agent": -92.6},
      {"smiles": "CC(C)[C@H](C(=O)Nc1ccc(C(=O)NO)cc1)c1ccccc1", "note": "+ Cc1sc2c(c1C)C(c1ccc(Cl)cc1)=N[C@@H](CC(=O)OC(C)(C)C)c1nnc(C)n1-2 [NCGC00250412-19]", "excess over highest single agent": -112},
      {"smiles": "Cc1ccc2c(c1)c1c(n2CCc2ccc(C)nc2)CCN(C)C1", "note": "+ Cc1sc2c(c1C)C(c1ccc(Cl)cc1)=N[C@@H](CC(=O)OC(C)(C)C)c1nnc(C)n1-2 [NCGC00250412-19]", "excess over highest single agent": -121},
      {"smiles": "C#Cc1cccc(Nc2ncnc3cc(OCCOC)c(OCCO)cc23)c1", "note": "+ Cc1sc2c(c1C)C(c1ccc(Cl)cc1)=N[C@@H](CC(=O)OC(C)(C)C)c1nnc(C)n1-2 [NCGC00250412-19]", "excess over highest single agent": -46.8},
      {"smiles": "COC[C@H]1OC(=O)c2coc3c2[C@@]1(C)C1=C(C3=O)[C@@H]2CCC(=O)[C@@]2(C)C[C@H]1OC(C)=O", "note": "+ Cc1sc2c(c1C)C(c1ccc(Cl)cc1)=N[C@@H](CC(=O)OC(C)(C)C)c1nnc(C)n1-2 [NCGC00250412-19]", "excess over highest single agent": -484},
      {"smiles": "CCOC(CN1C(=O)[C@](CC(=O)Nc2ccc(C)cc2)(NC(=O)Nc2ccc(C)cc2)c2ccccc21)OCC", "note": "+ Cc1sc2c(c1C)C(c1ccc(Cl)cc1)=N[C@@H](CC(=O)OC(C)(C)C)c1nnc(C)n1-2 [NCGC00250412-19]", "excess over highest single agent": -94.2},
      {"smiles": "COc1cc2c(cc1OC)[C@@H]1Cc3ccc(OC)c(OC)c3CN1CC2", "note": "+ Cc1sc2c(c1C)C(c1ccc(Cl)cc1)=N[C@@H](CC(=O)OC(C)(C)C)c1nnc(C)n1-2 [NCGC00250412-19]", "excess over highest single agent": -95.9},
      {"smiles": "OC1CCC(Nc2ncc3nc(Nc4c(F)cc(F)cc4F)n([C@@H]4CCOC4)c3n2)CC1", "note": "(some centres not stated) + Cc1sc2c(c1C)C(c1ccc(Cl)cc1)=N[C@@H](CC(=O)OC(C)(C)C)c1nnc(C)n1-2 [NCGC00250412-19]", "excess over highest single agent": 17.3},
      {"smiles": "CCNC(=O)c1noc(-c2cc(C(C)C)c(O)cc2O)c1-c1ccc(CN2CCOCC2)cc1", "note": "+ Cc1sc2c(c1C)C(c1ccc(Cl)cc1)=N[C@@H](CC(=O)OC(C)(C)C)c1nnc(C)n1-2 [NCGC00250412-19]", "excess over highest single agent": -382},
      {"smiles": "COc1ccc2c(c1OC)CN1CCc3cc4c(cc3C1C2)OCO4", "note": "(configuration not stated) + Cc1sc2c(c1C)C(c1ccc(Cl)cc1)=N[C@@H](CC(=O)OC(C)(C)C)c1nnc(C)n1-2 [NCGC00250412-19]", "excess over highest single agent": -109},
      {"smiles": "COc1cc2c(cc1OC)CN(CCc1ccc(NC(=O)c3cc(OC)c(OC)cc3NC(=O)c3cnc4ccccc4c3)cc1)CC2", "note": "+ Cc1sc2c(c1C)C(c1ccc(Cl)cc1)=N[C@@H](CC(=O)OC(C)(C)C)c1nnc(C)n1-2 [NCGC00250412-19]", "excess over highest single agent": 50.9},
      {"smiles": "CN1CCN(Cc2ccc(NC(=O)Nc3ccc(Oc4cc(NC(=O)C5CC5)ncn4)cc3)cc2C(F)(F)F)CC1", "note": "+ Cc1sc2c(c1C)C(c1ccc(Cl)cc1)=N[C@@H](CC(=O)OC(C)(C)C)c1nnc(C)n1-2 [NCGC00250412-19]", "excess over highest single agent": -34.2},
      {"smiles": "CCc1c2c(nc3ccc(O)cc13)-c1cc3c(c(=O)n1C2)COC(=O)[C@]3(O)CC", "note": "+ Cc1sc2c(c1C)C(c1ccc(Cl)cc1)=N[C@@H](CC(=O)OC(C)(C)C)c1nnc(C)n1-2 [NCGC00250412-19]", "excess over highest single agent": -327},
      {"smiles": "COc1cc2ncnc(Nc3cc(Br)c(O)c(Br)c3)c2cc1OC", "note": "+ Cc1sc2c(c1C)C(c1ccc(Cl)cc1)=N[C@@H](CC(=O)OC(C)(C)C)c1nnc(C)n1-2 [NCGC00250412-19]", "excess over highest single agent": -207}
    ]}
  ]
}
